High-throughput results (PubChem BioAssay)
Sm TGR inh – S. mansoni TGR enzyme inhibition. Q962Y6. purified TGR, DTNB reduction, TNB absorbance 405 nm. Potency, µM (top dose mostly 114 µM), for inactives: at the top dose activity change, negative = inhibition, usual class: inhibitors. actives 3% (n = 360,000); further: nearly all actives have a fitted effect of over 60% in size
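First, TGR (20 nM dispensed) and NADPH were mixed with compound. Second, a 15 min room-temperature incubation followed. Third, further NADPH and then DTNB were added to start the reaction. Finally, TNB absorbance was monitored kinetically.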
AMA1 RON2 block – disrupts binding of P. falciparum AMA1 to RON2; AlphaScreen AMA1-biotinylated RON2 peptide binding; Potency, µM (top dose mostly 58.2 µM), for inactives: at the highest dose activity change, negative = inhibition, hits mostly inhibitors; actives 0.2% (n = 360,000); AID 720542;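 further: 0% = vehicle wells and -100% = peptide control; nearly all actives have a fitted effect of over 45% in size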
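AMA1 (3D7) with his tag at 25 nM final met compounds first, then biotinylated RON2 peptide at 25 nM; detection used donor plus acceptor beads, 10 µg/mL apiece, read by AlphaScreen after 30 min at room temperature.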
RE007 growth inh – less growth of the S. pombe RE007 Vpr strain. S. pombe RE007 Vpr strain, BacTiter-Glo ATP luminescence, 24 h. Potency, µM (titrated, usually from 92.2 µM), without a hit: top-dose activity change, negative = less growth, most hits filed as inhibitors. actives 0.21% (n = 360,000). AID 651644; active means well fitted falling curve with a large enough effect; inconclusive means small, poorly fitted or top-dose-only effect; inactive means no such curve, though single readings can be large or run the other way; further: nearly all actives have a fitted effect of over 50% in size
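Fission yeast strain RE007, carrying one chromosomally integrated HIV-1 vpr copy, was seeded at OD 0.01 in PMG+AL medium with 23 nL pinned compound. After 24 h at 30 °C and 99% humidity, viability was read by BacTiter-Glo luminescence.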
AmpC inh detg – inhibitors of E. coli AmpC beta-lactamase with detergent; P00811; AmpC hydrolysis of nitrocefin, absorbance 480 nm, 0.01% Triton; Potency, µM (doses to about 114 µM), without a hit: at the highest dose activity change, negative = inhibition, usual class: inhibitors; actives 0.041% (n = 370,000); AID 485294;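 further: 0% = no-compound wells and -100% = no-enzyme wells; nearly all actives have a fitted effect of over 25% in size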
Target sequence (P00811 whole entry, looked up): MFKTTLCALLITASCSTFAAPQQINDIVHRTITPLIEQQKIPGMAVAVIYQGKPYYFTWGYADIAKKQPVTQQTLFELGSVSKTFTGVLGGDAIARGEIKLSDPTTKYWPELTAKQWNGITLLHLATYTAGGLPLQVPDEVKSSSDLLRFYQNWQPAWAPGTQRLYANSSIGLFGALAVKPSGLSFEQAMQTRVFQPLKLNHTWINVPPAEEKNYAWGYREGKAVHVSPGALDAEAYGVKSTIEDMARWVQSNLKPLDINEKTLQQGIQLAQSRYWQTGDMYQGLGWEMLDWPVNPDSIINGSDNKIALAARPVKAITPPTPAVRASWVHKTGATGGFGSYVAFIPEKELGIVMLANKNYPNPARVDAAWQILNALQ
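AmpC (5.3 nM in the dispensed reagent) in 20 mM phosphate pH 7.0 with 0.01% (detergent screen) or 0.0001% Triton X-100 was preincubated with compounds for 15 min at room temperature. Nitrocefin was then added from an 800 uM solution, and hydrolysis was followed at 480 nm.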
AmpC no deterg – blocks E. coli AmpC beta-lactamase in detergent-free assay; P00811; AmpC nitrocefin hydrolysis, absorbance 480 nm, 0.0001% Triton; Potency, µM (doses to about 57.1 µM), for the others: at the top dose activity change, negative = inhibition, usual class: inhibitors; actives 0.52% (n = 330,000); AID 485341;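 further: plate controls were no compound for no effect and no enzyme for full effect; nearly all actives have a fitted effect of over 20% in size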
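20 mM phosphate pH 7.0 + 0.01% (detergent screen) or 0.0001% Triton X-100; 5.3 nM AmpC reagent; cpd preinc 15 min RT; nitrocefin (800 uM stock) to start; A480 q20 s × 4 min; Activity was normalised to no-enzyme and no-compound control wells.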
Numbers without * were called inactive; ? = inconclusive; · = no result given; ! = not active in a repeat; [ ] = dose if it differs, or a comment. This is a sample that favours compounds with a hit; in the whole collection about 3.2% have one here. Unless noted, the call rests on the fitted dose curve; in most records, active means well fitted curve in the direction sought with a large enough effect; inconclusive means small, poorly fitted or top-dose-only effect, or another doubt; inactive means no such curve, though single readings can be large; an effect the other way counts as inactive or inconclusive. Unless noted, on the % scale 0 is the no-effect control and ±100 the full control effect; potency means the concentration at half of the fitted maximal effect.

SMILES | Sm TGR inh | AMA1 RON2 block | RE007 growth inh | AmpC inh detg | AmpC no deterg
CCCCS(=O)(=O)c1oc(-c2cccs2)nc1S(=O)(=O)c1ccc(F)cc1 | 1.58µM* | · | · | -2.0% | ·
O=[N+]([O-])c1cccc(C2Nc3cccc4cccc(c34)N2)c1 | 35.5µM* | -1.7% | 0.2% | -12.5% | -41.8%
Cc1ccc(C)c(N2CCN(C(=O)c3ccc4nc(-c5ccco5)c(-c5ccco5)nc4c3)CC2)c1 | 6.31µM* | 1.9% | -7.1% | -14.9% | 21.2%
CCOC(=O)C(C)NC(=O)c1cc2c(=O)[nH]c3ccc(C)cc3c2s1 (stereo not given) | 5.3% | · | · | 11.3% | ·
COc1ccc(-c2nn(-c3ccccc3)cc2C2NC(=O)NC(C)=C2C(=O)OC(C)C)cc1Cl (stereo not given) | -9.7% | · | · | -4.2% | ·
Cc1ccc(Cl)c(NC(=O)CCl)c1Cl | 31.6µM* | 8.1% | 6.9% | -9.3% | -13.8%
CCN(CC)S(=O)(=O)c1ccc(C)c(N=C=S)c1 | 39.8µM* | 23.8% | 25.5% | 1.6% | -6.0%[11.4 µM]
COc1cccc(OC)c1C(=O)N[C@@H]1C(=O)N2[C@@H]1SC(C)(C)[C@@H]2C(=O)O | · | 32.8% | -4.8% | · | ·
O=C(NCC1CCCO1)c1nn2c(C(F)(F)F)cc(-c3ccc(Br)o3)nc2c1Br (stereo not given) | 15.8µM* | 0.0% | 9.0% | -2.2% | -14.3%
O=C(NC1CCCCCC1)c1ccc(CS(=O)Cc2ccccc2Cl)o1 (stereo not given) | 31.6µM* | 6.8% | 7.1% | 2.8% | 76.0%
CCc1cccc2c(C(=S)N3CCCC3)c[nH]c12 | -5.4%[57.1 µM] | -0.5% | 6.7% | -6.9% | -11.9%
O=C(Nc1cccc(S(=O)(=O)NC2=NCCCCC2)c1)c1cc(-c2ccncc2)nc2ccccc12 | 4.0% | -4.2% | 0.5% | -19.6% | 62.6%
Cc1nc(-c2ccc(C)c(N3CCN(C(=O)Nc4ccc(Br)cc4)CC3)c2)no1 | 5.9% | · | · | 4.0% | ·
Cc1cc(-c2ccc(S(=O)(=O)Nc3cccc(C)c3C)s2)on1 | 1.2% | · | · | 2.0% | ·
COc1cccc(N=CC2=C(O)CCCC2=O)c1 | -1.8% | 12.3% | 39.8µM* | 5.1% | -3.7%
CC(=O)c1ccc(NC(=O)C2CCC(CNS(=O)(=O)c3ccc4c(c3)CCCC(=O)N4)CC2)cc1 (stereo not given) | 4.8% | · | · | 2.8% | ·
CCC1CCCCN1CCCNC(=O)c1ccc2c(c1)N(Cc1cccc(C)c1)C(=O)c1ccccc1S2(=O)=O (stereo not given) | 8.2% | · | · | 7.4% | ·
COC(=O)c1c(NC(=O)C(C)(C)C)sc2c1C(C(=O)OC)CC2 (stereo not given) | 31.6µM* | 3.4% | 3.6% | 0.1% | 105.2%
COC(=O)CCC(=O)OC1(C)C(=O)C=C2C=C3CCCN3C=C2C1=O (stereo not given) | ? | ? | -5.8% | -7.1% | -21.2%
C=CCNC(=S)Nc1ccc2nc(C)c(C)nc2c1 | 39.8µM* | 8.5% | -6.4% | -2.6% | -20.5%
CN(C)S(=O)(=O)c1cccc(NC(=O)c2cc(-c3cccs3)nc3ccccc23)c1 | -0.6% | 3.9% | 17.5% | ? | -27.6%
NN/C(=C\[N+](=O)[O-])Nc1ccccc1 | 22.4µM* | 18.4% | -17.0% | 4.3% | -36.3%
COC(=O)c1ccccc1NC(=O)COC(=O)c1ccco1 | -22.0% | -3.1% | 3.9% | -3.9% | -18.9%
O=C(C=Cc1ccccc1)c1c[nH]c2ccccc2c1=O | · | 16.0% | 2.9% | · | ·
Cc1onc(-c2c(Cl)cccc2Cl)c1C(=O)N[C@@H]1C(=O)N2[C@@H]1SC(C)(C)[C@@H]2C(=O)O | -13.0% | 11.0% | 4.7%[18.4 µM] | 0.0447µM* | 0.1µM*!
SMILES | Sm TGR inh | AMA1 RON2 block | RE007 growth inh | AmpC inh detg | AmpC no deterg
COc1ccc(C(=O)O/N=C(/C)c2cccs2)cc1 | 0.6% | -2.0% | 39.8µM* | -6.7% | -35.3%
COc1cc(/C=N/Nc2cccc(C)c2)cc(Br)c1O | 44.7µM* | -3.0% | 265.5% | -1.5% | 31.6µM*
CCCCOc1ccc(S(=O)(=O)Nc2ccc(-c3ccc(N4CCCCC4)nn3)cc2)cc1 | -1.7% | · | · | 6.4% | ·
Cc1cc(C)cc(-n2c3nc4ccccc4nc3c3c(=O)n(Cc4ccco4)cnc32)c1 | 15.8µM* | -6.1% | 29.5% | -9.5% | 101.7%
Cc1cc(SCNC(=O)c2ccccc2)nc(C(C)C)n1 | 11.2µM* | 66.0% | 5.6% | 0.2% | -20.1%
O=C(NCc1cccc(Cl)c1)C1CCCN(c2nn3cc(-c4ccc(F)cc4)nc3s2)C1 (stereo not given) | 1.1% | · | · | 18.1% | ·
CCCc1nc2ccccc2n2c(-c3ccc(C)cc3)c3c(=O)n(C)c(=O)n(C)c3c12 | -1.4% | · | · | 19.4% | ·
CC1(C)CC(C#N)(N2CCOCC2)CCO1 (stereo not given) | 12.6µM* | -3.8% | -17.6% | 6.8% | ·
CCCC(=O)OC1=CN(Cc2ccccc2)S(=O)(=O)c2ccccc21 | 2.0% | · | · | 9.2% | ·
O=C(/C=C/c1ccco1)Nc1ccc(Cl)c(-c2nc3cc(Cl)ccc3o2)c1 | ? | · | · | 14.4% | ·
CCCCS(=O)(=O)c1sc2nc3c(cc2c1N)CCCC3 | -10.4% | 5.97µM* | -4.3% | ? | -24.4%
Cc1cn2c(=O)cc(COc3ccccc3NC(=O)c3ccc(Cl)cc3)nc2s1 | -1.1% | · | · | 1.6% | ·
O=C(CSc1ccc2ccccc2c1Br)Nc1cccc(S(=O)(=O)NC2=NCCCCC2)c1 | -19.6% | -13.7% | 0.6% | -10.0% | 7.08µM*
CN1CCc2c(sc3nc(SCC(N)=O)n(-c4ccccc4)c(=O)c23)C1 | ? | -19.3% | -4.3% | 9.4% | -7.2%
CCc1c(C)nc2[nH]nc(-c3ccccc3C)n2c1=O | 8.7% | -9.7% | 1.4% | -1.3% | 0.282µM*
CN1C(=O)C(=Cc2ccccc2Oc2ccc(Cl)c(F)c2)C(=O)N(C)C1=O | 31.6µM* | 7.1% | -10.9% | -8.9% | -19.4%
COc1ccc(NC(=O)Cn2c(=O)n(Cc3ccco3)c(=O)c3cc(OC)c(OC)cc32)cc1 | -0.1% | · | · | 10.6% | ·
CCCN1CCCc2cc(CN)ccc21 | 14.1µM* | ? | 18.0% | ? | 11.4%
COc1ccc(N2C(=O)CC(n3c(CCCCO)nc4ccccc43)C2=O)cc1 (stereo not given) | 8.91µM* | 4.5% | ? | 2.0% | 14.7%
COc1ccc(CN(C(=O)/C=C/c2ccco2)C2CCS(=O)(=O)C2)cc1OC (stereo not given) | 3.55µM* | -19.9% | -6.0% | -9.1% | 51.0%
COc1ccc(C2C(C(=O)Nc3ccccc3)=C(C)Nc3nc(-c4ccccc4Cl)nn32)cc1OC (stereo not given) | -1.2% | · | · | 3.5% | ·
